The values that follow come from PubChem BioAssay AID540364 (The Scripps Research Institute Molecular Screening Center, 2011).

Each structure is given as a SMILES string. In all, about 360,000 compounds went through this assay and about 2,000 (0.56%) were called active. What follows is part of a selection rich in actives, with near analogues and random picks from the rest. Values without a mark were called inactive.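 How the source made its calls: active means activation above the average of all compounds screened plus 3 SD, cutoff fixed separately per campaign (cut at about 7.5% in these data); inactive means the rest.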

This assay in a line: GAA850 frataxin promoter reporter upregulation – cell-based, luciferase luminescence, HEK293 lucGAA850, primary screen (AID 540364).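 Further: 0% = DMSO wells and 100% = 10 µM SAHA wells.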 The settings on record: HEK293 lucGAA850 FXN promoter luciferase reporter, 24 h; at 6 µM; stronger effect = higher value; percent of 10 µM SAHA response. A general note: Reporter assays use an easily measured gene product as a stand-in for the process of interest.
For the compound `Cc1ccc(S(=O)(=O)N(CC(=O)N/N=C/c2ccc(F)cc2)c2cccc3cccnc23)cc1`, the activation was -4.8%.

Regarding `CCOC(=O)C1=C(CC)Nc2ccccc2N=C1NC(=O)c1cccc(S(=O)(=O)N2CCCC2)c1`, the activation is -2.08%.

`CC(=O)c1ccc(N2CCN(C(=O)C3CCN(S(=O)(=O)c4ccc5c(c4)CC(C)N5C(=O)C4CC4)CC3)CC2)cc1` (configuration not stated): the activation was 1.92%.

On to `Cc1ccc(C)c(OCCC(=O)OCC(=O)NC(=O)NCc2ccccc2)c1`, for which the activation was 1.32%.

As to `CN(C(=O)c1ccccc1)c1nccnc1C#N`, the activation was 1.95%.

In the case of `O=S(=O)(c1ccccc1)N1CCc2ccccc21`, the activation is 1.28%.

Turning to `CC(C)CN(C(=O)CSc1nncn1C)C1CCS(=O)(=O)C1` (configuration not stated), the activation is 0.57%.

In the case of `O=C1COc2c1ccc(O)c2O`, the activation was 1.71%.

For `N#Cc1c(N)nc2c3c(sc(=N)c2c1N)NC(=O)CC3c1ccccc1Cl` (configuration not stated), the activation is 9.37% (active).

As to `CC(C)Oc1ccc(C(CC(=O)N2CCOCC2)C(C)C)cc1` (configuration not stated), the activation was 2.86%.

With `O=C(/C=C/Sc1ncn[nH]1)c1ccc(Cl)cc1`, the activation was 23.3% (active).

Consider `C[C@H](CO)N1C[C@H](C)[C@@H](CN(C)C(=O)c2cccc(F)c2)Oc2cc(-c3cncnc3)ccc2S1(=O)=O`, for which the activation is 0.78%.

For `CN(c1ccccc1)c1nc(N)c([N+](=O)[O-])c(NCc2ccco2)n1`, the activation was 6.64%.

Turning to `CN(Cc1ccccc1)C(=O)C1CCCN(c2ncnc3c2nc2n3CCCCC2)C1` (configuration not stated), the activation was 1.56%.

Take `CCN(C[C@H]1N[C@@](CC)(C(=O)OC)[C@H]2C(=O)N(Cc3ccccc3)C(=O)[C@@H]12)S(=O)(=O)c1ccc(C(F)(F)F)cc1`: the activation was 15.9% (active).

In the case of `CC1CCc2c(sc3nc4n(c(=O)c23)CCS4)C1` (configuration not stated), the activation is 3.94%.

In the case of `O=C(NC1CCCCCCC1)c1cccs1`, the activation is 1.55%.

On to `CC[C@@]12C(=O)N(c3ccccc3)C(=O)N1[C@H](c1ccc(Br)cc1)[C@@H]1C(=O)N(C(C)(C)C)C(=O)[C@@H]12`, for which the activation is 15% (active).

Regarding `COc1ccc(NC(=S)SC)cc1OC`, the activation is 0.31%.

Turning to `COc1cc(NC(=S)NCCSc2ccc(C)cc2)cc(OC)c1`, the activation is 0.45%.

`NC(c1csc(NC(=O)Nc2cccc(C(F)(F)F)c2)n1)C1CCCCC1` (configuration not stated): the activation is 0.57%.

With `O=C(COC(=O)COc1cccc(F)c1)NCC1CCCCC1`, the activation was 2.16%.

With `O=C1CC(c2c(F)cccc2Cl)C(n2cncn2)C(O)=C1C1NCCc2ccccc21` (configuration not stated), the activation is -1.97%.

With `O=C(CCC(=O)Nc1ccccc1)N/N=C/c1ccccc1F`, the activation is 0.15%.

With `COc1ccc(CCNC(=O)C(=O)NCC2OCCN2S(=O)(=O)c2ccc(F)cc2)cc1OC` (configuration not stated), the activation is -0.5%.

Turning to `Fc1ccc2nc(N3CCCCC3)sc2c1`, the activation is 8.32% (active).

With `Oc1ccccc1-c1cc(-c2ccc(Cl)cc2)n[nH]1`, the activation is 8.31% (active).

Take `COc1cccc2cc(/C(C)=N/NC(=O)c3ccco3)oc12`: the activation is 3.55%.

For the compound `O=C1[C@H]2[C@@H](c3ccc(F)cc3)N3C(=O)N(c4ccc(C(F)(F)F)cc4)C(=O)[C@@]3(Cc3ccccc3)[C@H]2C(=O)N1C1CCCCC1`, the activation is 7.65% (active).

`COc1cc(S(=O)(=O)N2CCN=C2c2ccccc2)ccc1Cl`: the activation is 2.5%.

In the case of `CCc1nnc(NC(=O)CSc2nnnn2-c2cccc(C(C)=O)c2)s1`, the activation is 0.27%.

Consider `O=C(CC1C(=O)NCCN1C(=O)c1ccc([N+](=O)[O-])cc1)Nc1cccc(Cl)c1` (configuration not stated), for which the activation was 0.62%.

Take `CCOc1ccc(NC(=S)N2CCCCCC2)cc1`: the activation is 1.3%.

Consider `Cc1ccc(-n2c(C)cc(/C=C(\C#N)C(=O)NCC3CCCO3)c2C)cc1` (configuration not stated), for which the activation was 8.72% (active).

As for `CC[C@]1(C(=O)OC)[C@H]2C(=O)N(Cc3ccccc3)C(=O)[C@H]2[C@H]2CN=C(SCc3ccccc3)N21`, the activation is 15.5% (active).

For `Cn1c(=O)n(C)c2cc(S(=O)(=O)N3CCCc4ccccc43)ccc21`, the activation is 7.64% (active).

`Cc1ccc(-c2nc3ccccc3[nH]c2=O)cc1`: the activation was 8.59% (active).

Take `CCCn1c(=NC(C)=O)c(C(=O)OCC)cc2c(=O)n3ccccc3nc21`: the activation is 5.78%.

For the compound `CCOc1cccc2cc(C(=O)OCC(=O)Nc3c(C)cccc3CC)c(=O)oc12`, the activation was 1.17%.

`CC12C(=O)N(c3ccccc3)C(=O)C1C(c1ccccc1)N1CCCN12` (configuration not stated): the activation is -0.94%.

Take `CC1(C(=O)NCc2cccc3ccccc23)CCN1Cc1ccc(-c2ccccc2)o1` (configuration not stated): the activation is 10% (active).

On to `NC(=O)c1ccsc1NC(=O)COC(=O)COc1ccc(C=O)cc1`, for which the activation is 1.47%.

With `O=C(Cc1ccc(-n2c(=O)c3sccc3n(Cc3ccc(F)cc3)c2=O)cc1)NCc1ccco1`, the activation was -1.57%.

Take `CCOc1ccc2[nH]c(=O)c(CN(Cc3nnnn3CCc3ccccc3)CC3CCCO3)cc2c1` (configuration not stated): the activation is 1.4%.

With `Cc1nc(-c2ccc(F)cc2)c(CC(=O)Nc2cc(S(=O)(=O)N3CCCCC3)ccc2C)s1`, the activation is 18.7% (active).

With `Cc1ccc(CC2(C)C(=O)Nc3ccc(OC(F)(F)F)cc32)cc1` (configuration not stated), the activation is -1%.

Turning to `Cc1noc(C)c1NC(=O)Nc1ccc2c(c1)C(=O)N([C@H](C)CO)C[C@H](C)[C@@H](CN(C)S(=O)(=O)c1cn(C)cn1)O2`, the activation was 0.14%.

In the case of `Cc1ccc(C2C(C#N)C(C#N)N3CCCN23)cc1` (configuration not stated), the activation was 3.84%.

As to `Cc1ccc(CN(C(=O)c2sc3ccccc3c2Cl)C2CCS(=O)(=O)C2)cc1` (configuration not stated), the activation is 1.1%.

As for `CC(C)(C)c1ccc(C(=O)NCc2ccco2)cc1`, the activation was 8.75% (active).

Consider `O=C(N/N=C/c1ccco1)c1csc2c1CCCC2`, for which the activation was 1.3%.

With `Cc1cccc(C(=O)Nc2nnc(S(=O)(=O)N3CCCCCC3)s2)c1`, the activation was -0.31%.

With `CC1(C(=O)NCc2ccc3c(c2)OCO3)CCN1C(=O)Cc1cccc2ccccc12` (configuration not stated), the activation was 0.09%.

For `COc1ccc(CCNS(=O)(=O)c2cc3c(cc2C)NC(=O)CO3)cc1OC`, the activation was -0.37%.

Consider `c1ccc(-c2c[nH]c(-c3ccccc3)c2)cc1`, for which the activation was 1.7%.

With `CCOc1ccc(N2C(=O)CC(N(CCc3ccc(OC)c(OC)c3)C(=S)Nc3ccccc3)C2=O)cc1` (configuration not stated), the activation was 8.9% (active).

As to `Cc1c(NC(=O)CSc2cccc3cccnc23)c(=O)n(-c2ccccc2)n1C`, the activation was 2.68%.

With `CCC1CO/C(=C(\C(=C(Cl)Cl)N2CCOCC2)[N+](=O)[O-])N1` (configuration not stated), the activation was 1.9%.

Take `CSCCC(NC(N)=O)C(=O)N(C)CC(=O)Nc1ccc(C)cc1` (configuration not stated): the activation was 0.85%.

In the case of `COc1ccccc1N1CCN(C(=O)C(=O)N/N=C/c2ccccc2F)CC1`, the activation was -1.01%.

As for `CCOc1cc(CNCc2ccccn2)ccc1OCC(=O)NC(C)(C)C`, the activation is -1.18%.

Take `Cc1ccccc1Nc1c([N+](=O)[O-])ccc2nonc12`: the activation is 8.33% (active).

Take `COc1cccc(CNc2nc(NCc3cccs3)nc3ccsc23)c1`: the activation was -1.3%.

Regarding `Cc1nc(-c2ccc(F)cc2)c(CC(=O)Nc2cccc(S(=O)(=O)N3CCOCC3)c2)s1`, the activation is -0.93%.

Regarding `Cc1ccc(O/C=C2\OC(=O)c3ccccc32)cc1`, the activation is -0.57%.

Turning to `CCOC(=O)C1CCN(C(=O)c2ccc3c(=O)n4nc(Nc5ccccc5CC)sc4nc3c2)CC1`, the activation was 0.72%.

For the compound `Cc1ccc(C(=O)NNc2ncnc3ccccc23)cc1`, the activation was 7.73% (active).

As to `CCC(=O)Nc1ccc2c(c1)nc(CCN1CCN(c3ccccn3)CC1)n2C`, the activation was 1.46%.

As for `CCOc1ccccc1NS(=O)(=O)c1cc2c3c(c1)C(C)C(=O)N3CCC2` (configuration not stated), the activation was 3.36%.

As for `CO[C@H]1[C@@H]2C=CO[C@@H](O[C@H]3O[C@@H](CO)[C@H](O)[C@@H](O)[C@@H]3O)[C@@H]2[C@@]2(CO)O[C@@H]12`, the activation is -1.13%.

For the compound `C/C(Cc1ccccc1)=N\NC(=O)CNC(=O)c1ccc2c(c1)OCCO2`, the activation is -1.21%.

For `COc1ccc(S(=O)(=O)N(C)C)cc1NC(=O)CSc1ncccn1`, the activation is 2.15%.

As for `COc1cc(Cn2c3ccc(NC(=O)CC(C)c4ccccc4)cc3c(=O)n2C)ccc1F` (configuration not stated), the activation is -0.13%.

`COc1ccc(/C=C/C(=O)c2c(O)cc(OC)cc2OC)cc1`: the activation is 1.23%.

On to `COc1cccc(Nc2nc(N)c([N+](=O)[O-])c(NCc3ccco3)n2)c1`, for which the activation was 12.7% (active).

For the compound `N#CCSc1nc2ccc(N3CCOCC3)cc2c(=O)n1CCc1ccccc1`, the activation was -2.84%.

As for `Nn1cnnc1N/N=C/c1cc([N+](=O)[O-])c(Cl)cc1Cl`, the activation was -1.71%.

Consider `CCCCCOc1ccc(CSC2=NCCN2)cc1[N+](=O)[O-]`, for which the activation was 8.36% (active).

Consider `COc1cccc(-n2c(SCC(=O)NC3CCS(=O)(=O)C3)nc3ccccc3c2=O)c1` (configuration not stated), for which the activation was -0.8%.

Consider `COc1ccc(Nc2nc(NCc3ccco3)nc(N/N=C/c3ccccc3Cl)n2)cc1`, for which the activation was 0.27%.

`CCC(C)c1ccc(NC(=S)N2CCCC2)cc1` (configuration not stated): the activation was 2.31%.

For `O=C(N/N=C/c1ccco1)c1ccc(NC(=O)C2CC2)cc1`, the activation was 1.23%.

Regarding `COc1ccccc1C1=CC(=O)CCC1`, the activation is -2.28%.

With `Cc1cc(C(=O)N/N=C\C(Br)=C\c2ccccc2)c(C)o1`, the activation was 11.4% (active).

In the case of `CNC(=O)c1cccc2nc3ccccc3nc12`, the activation was 3.97%.

For `C=CCn1c(SCc2ccccc2)nc2c1c(=O)[nH]c(=O)n2C`, the activation was 4.04%.

On to `CCOc1ccc(NC(=O)CN(C)C(=O)COc2cccc(CC)c2)cc1OCC`, for which the activation is 0.68%.
